In publication PMC7819943, “Rice protein-binding microarrays: a tool to detect cis-acting elements near promoter regions in rice”:
Over roughly 68,000 sequences, “fluorescence intensity (a.u.)” has its median near 9,100; the highest 2% begin near 16,000. The full list was thinned out, with the highest values kept by preference.

Each sequence was assayed against OsWRKY34 (Oryza sativa, UniProt Q0JBA9 1-250) (assay: protein-binding microarray (RPBM); PBS, 2% BSA, 51.3 ng/ul salmon testes DNA, 50 uM zinc acetate, 200 nM TF, 25 C, 1 h; high values mean tight binding). Conditions: protein: recombinant; tags: N-terminal polyhistidine and DsRed monomer fusion (pET32a); label: CyDye5-dUTP incorporated in the synthesized complementary strand; 3' TTTTT single-stranded linker to array surface; dsDNA, one strand shown.
OsWRKY34, sequence (Q0JBA9 entry or part of it): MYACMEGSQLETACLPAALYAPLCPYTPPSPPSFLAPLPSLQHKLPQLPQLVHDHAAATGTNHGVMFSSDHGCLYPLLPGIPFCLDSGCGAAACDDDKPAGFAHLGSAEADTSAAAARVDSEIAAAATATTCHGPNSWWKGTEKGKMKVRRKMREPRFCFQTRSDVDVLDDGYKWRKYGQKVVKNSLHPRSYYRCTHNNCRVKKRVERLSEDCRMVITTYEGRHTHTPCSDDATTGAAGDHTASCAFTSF
Summary of the method: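 Transcription factors were each fused at the N-terminus to a polyhistidine tag plus DsRed and expressed in E. coli BL21-CodonPlus before Ni–NTA purification. Binding to a double-stranded custom Agilent array was carried out with 200 nM protein at 25 °C for 1 h in PBS, 2% BSA, salmon testes DNA and 50 µM zinc acetate. The binding signal is per-feature fluorescence intensity, in arbitrary units, on an Axon 4000B scanner.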
“CTTTCCATGGTTTTTGCTCCCGCAGCCCGGGCCACTGCCCCGGAGTCACCTAGTGCAG” was tested, and the binding signal was 11600 fluorescence intensity (a.u.). In the case of “CGTCTCGTTTCTCATCTCAAAATTTCGCGCCTCGTCGCCGCGGAGTCACCTAGTGCAG”, the binding signal is reported as 8640 fluorescence intensity (a.u.). For “GCTCAGCCGCCGTCGCCAGTCCAACCTCCGCCACCGCGGCCGGAGTCACCTAGTGCAG”, the binding signal was 8640 fluorescence intensity (a.u.). With “CCAAACCCAACCCTCGACGCCAATTAAACACCAATTTTCTCGGAGTCACCTAGTGCAG” the binding signal was 8920 fluorescence intensity (a.u.). With “ACAGCTTAAAATTTCCTCCTCCGCCCAAAAACCCTCTCGACGGAGTCACCTAGTGCAG” the binding signal was 24300 fluorescence intensity (a.u.). In the case of “CCCGAACCCACCACCTCCGCCCATTTCCGCCTCCTCTCGACGGAGTCACCTAGTGCAG”, the binding signal is reported as 9190 fluorescence intensity (a.u.). “CCTTGACAGATTAATCCTACGTTTTGACCCCATATGTTTTCGGAGTCACCTAGTGCAG” was tested, and the binding signal was 8880 fluorescence intensity (a.u.). For “CTTGTAGCTGTAATTCCCTATTGTTGTTTTTCGGTACTGTCGGAGTCACCTAGTGCAG”, the binding signal was 13200 fluorescence intensity (a.u.). “TCGCAAGAGTTGTTGAAAGTTGACCAGCATATTGAGGCCCCGGAGTCACCTAGTGCAG” was tested, and the binding signal was 8130 fluorescence intensity (a.u.). In the case of “GTCTCATTCTTCTTATTTCCATTTTTTTTTTCTCTCAAAACGGAGTCACCTAGTGCAG”, the binding signal is reported as 11100 fluorescence intensity (a.u.). “AGACATTCTCCATTTTCTTTCTTCTCTTCACTCACACTCACGGAGTCACCTAGTGCAG” was tested, and the binding signal was 8800 fluorescence intensity (a.u.). With “TTCTTTGGATTTGATTGGTGCCGCCTTTTTTCGCTATTGACGGAGTCACCTAGTGCAG” the binding signal was 15600 fluorescence intensity (a.u.). For “CACACACACCGATCTTTTCATTCATTCTTTTCTTTCTTTTCGGAGTCACCTAGTGCAG”, the binding signal was 18700 fluorescence intensity (a.u.). With “CAACACATCTCTTGCATTTTTTTTTCTTTGCATTCTCATTCGGAGTCACCTAGTGCAG” the binding signal was 8200 fluorescence intensity (a.u.). For “TCTCAATTGCACCTCATTTAATCCTCATTTTTCATCTTTTCGGAGTCACCTAGTGCAG”, the binding signal was 11800 fluorescence intensity (a.u.). In the case of “ACTCACTTCAAAATTTTCACATCCTCTCTCATCATTTTTTCGGAGTCACCTAGTGCAG”, the binding signal is reported as 11100 fluorescence intensity (a.u.). In the case of “GCCTATTCTTTTCGCCACCGCTATCGCCACACATCACGGACGGAGTCACCTAGTGCAG”, the binding signal is reported as 17500 fluorescence intensity (a.u.). For “ACAACTCACTCTCTTCATTTTCCATTCTCGTGCTTTTCAACGGAGTCACCTAGTGCAG”, the binding signal was 16600 fluorescence intensity (a.u.). In the case of “TTCCTTTTTCATCTTCTTTTCACATTTTTTCTTTATTTTTCGGAGTCACCTAGTGCAG”, the binding signal is reported as 12400 fluorescence intensity (a.u.). For “TCTCTTTTCTCATTTTTTCGCTTGCCACATCATTTTCTATCGGAGTCACCTAGTGCAG”, the binding signal was 9600 fluorescence intensity (a.u.). For “ACTCACCTCTCTCATCTTTCGTGCACACATTTTTCAATTTCGGAGTCACCTAGTGCAG”, the binding signal was 17700 fluorescence intensity (a.u.). With “TCCTCTTCTTTTCTCTCCCTCCGCCACTCGACGCCCAACCCGGAGTCACCTAGTGCAG” the binding signal was 9310 fluorescence intensity (a.u.). “TCGATTCCGGCGTGCGAATTCCTCCACCTCGCCGCCGCCGCGGAGTCACCTAGTGCAG” was tested, and the binding signal was 8810 fluorescence intensity (a.u.). “TTCCTGTTCCTGCAAGAAAACGCTCATCCTCTTGCTTTTTCGGAGTCACCTAGTGCAG” was tested, and the binding signal was 9650 fluorescence intensity (a.u.). For “AGGCCTCCACGGCTCCACCTCCTTCCGCTTTCGCCTATCCCGGAGTCACCTAGTGCAG”, the binding signal was 10000 fluorescence intensity (a.u.). For “AAAGTGCCGTATTTTTGTGTTTCTGTTGTAGTGGTAATTACGGAGTCACCTAGTGCAG”, the binding signal was 12000 fluorescence intensity (a.u.). “TGGGTTGTGGCAGTGTCTTATAAGGCTATATTAAGTCTATCGGAGTCACCTAGTGCAG” was tested, and the binding signal was 8060 fluorescence intensity (a.u.). In the case of “TTGCTGTCTTGCGTGTTCATGCTGCCCCGCGGGCGTTGAGCGGAGTCACCTAGTGCAG”, the binding signal is reported as 9010 fluorescence intensity (a.u.). With “TACCAACATTGTAGCAACAGATTCATCTCTCTTTTTTTTTCGGAGTCACCTAGTGCAG” the binding signal was 18100 fluorescence intensity (a.u.). “GTGACCCAACATTCAGATTCATCTTTTTTTTTCACCTTCTCGGAGTCACCTAGTGCAG” was tested, and the binding signal was 11300 fluorescence intensity (a.u.). In the case of “TTTTCATTGTGTTGTAGCCAACAGCCACATTGTTTTCTTTCGGAGTCACCTAGTGCAG”, the binding signal is reported as 8080 fluorescence intensity (a.u.). With “AGTCACGAATCAAACAACCCCTTAAACTGTATTTGATTGTCGGAGTCACCTAGTGCAG” the binding signal was 8060 fluorescence intensity (a.u.). For “TGTTCTACTTGGCTGTCTCATACTTTTTTTATTTCTCTCTCGGAGTCACCTAGTGCAG”, the binding signal was 11200 fluorescence intensity (a.u.). “TGGTTCTTGCTCTTGTTCTTGCTGCTGCTGCTTTTGCTCTCGGAGTCACCTAGTGCAG” was tested, and the binding signal was 9380 fluorescence intensity (a.u.). In the case of “GCGGTGGTGGACAGTCCCAGACTGACTTGTGGTGGGGACTCGGAGTCACCTAGTGCAG”, the binding signal is reported as 9560 fluorescence intensity (a.u.). With “GGCTGGGCTTTTTGGGCTTTCTTTGATCTATATTTTGAGACGGAGTCACCTAGTGCAG” the binding signal was 18200 fluorescence intensity (a.u.). In the case of “AGCGATACTCTACTGCTACCTTGTCCCAACATGCTGGGCTCGGAGTCACCTAGTGCAG”, the binding signal is reported as 8260 fluorescence intensity (a.u.). For “ACTCTCTCTCTCTCTCTGCTTCTTCTTGTGTTGTGCTTGTCGGAGTCACCTAGTGCAG”, the binding signal was 9800 fluorescence intensity (a.u.). “GGGTTCTTGGCTACTGGGGCTGTCTCTCTATCTTTCTTGACGGAGTCACCTAGTGCAG” was tested, and the binding signal was 21600 fluorescence intensity (a.u.). For “GCTATGAGATTTATATATTTTTTTGTCCTGGGCTTCTTTTCGGAGTCACCTAGTGCAG”, the binding signal was 9510 fluorescence intensity (a.u.). With “GGCTGGGGTGGGCTCTACTTGACAGACTGATACTCCTACTCGGAGTCACCTAGTGCAG” the binding signal was 19600 fluorescence intensity (a.u.). For “CTTGGTTTTCTTGATTTCTTGGGTTCTTGGCTACTGGGGCCGGAGTCACCTAGTGCAG”, the binding signal was 9490 fluorescence intensity (a.u.). With “TCTCTGCTTCTCGTTGTTCTTGGTTGGTTGTTGTTGTAGACGGAGTCACCTAGTGCAG” the binding signal was 19400 fluorescence intensity (a.u.). In the case of “CATGTCTATCTTTCTACTATTTATTTTTTTTTGGCAGAGACGGAGTCACCTAGTGCAG”, the binding signal is reported as 12700 fluorescence intensity (a.u.).
